Here are results for 40 sequences from the supplement of paper PMC6555819.

This assay deals with VDR:RXRa (NR concentration 270 nM, RXRa partner concentration 90 nM). Briefly: PBM binding z-score (relative to random genomic background probes); higher = stronger binding; sequences stand for … in GC…GCGATTGACAGCGTAGAATGAAGG
How it is done:
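Protein-binding microarray (Agilent 4x180K custom design, double-stranded 60-nt probes: 5' GC cap, 34-nt variable region, 24-nt constant primer region; full probe sequence given). Purified or IVT nuclear receptor:RXRα heterodimers (3:1 NR:RXRα, mostly 270:90 nM) or homodimers were incubated for 1 h in PBS with 2% milk and no ligand, then detected with Alexa488 antibodies. Fluorescence from o1-orientation probes (~5 replicates averaged) was converted to z-scores against 500 random hg19 background probes. Variable regions are seed direct-repeat (DR0–DR5) sites, all their single-nucleotide variants and half-site ablations.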
CGTCAACGTTCAAGGTAACGTAACAGAAAGCAGC: the PBM binding z-score is -0.14.

For CCTCGGAGGACAACAGGAGGACAGAGCTGCCAGA, the PBM binding z-score is -0.461.

In turn, GCTAGCAGGCCATTTGGGTCACCCAATGACGGGC displayed a PBM binding z-score of 1.07.

Regarding TCGAGTAGGTTAGGCGCATTCAGAATGGCGTCGA, the PBM binding z-score is -0.563.

CAAACTATGTCAAGAGGTCAAAGTCCGCTTCCCG gave a PBM binding z-score of 5.15.

Consider GCTGCTAGGTCAGGCTGGTCAGCTAACGGGTACG, for which the PBM binding z-score came out at 0.677.

For the sequence ATACGTAGGTTAAGGGTCATTCAGGTTGGTTCGC, the PBM binding z-score was 5.82.

With ACTATTAGCTGACTTAGGGCAACCGATACGACGC, the PBM binding z-score was -0.114.

Sequence CTACCAAGGCGAACAAGGTCGTTGATTACTATTC came in with a PBM binding z-score of 2.59.

In turn, ATCTCTAGGTAACAAGTTCAATGAAAGAGAGGAC registered a PBM binding z-score of 2.67.

In turn, CCTTACGGGTCACAGACAGGTTATAGCATTTGGA gave a PBM binding z-score of 4.06.

TCGAGTAGGTTACTCGGGGCATTCAGCCAACATA: the PBM binding z-score was 3.33.

For the sequence CCTTACGGGTGAAGGTTATAGCACGGGTGGTACG, the PBM binding z-score is 0.0707.

Sequence ATCTCTAGGTAAAGATAGTTGAGTGAATGCAAAT yielded a PBM binding z-score of 0.375.

CCTACTGGGCCATCAGGTTATTGATATCAACGTT registered a PBM binding z-score of 0.0822.

For the sequence TCTGCTAGGTCAACGATGGTCAGCTATTCTGCTA, the PBM binding z-score was 1.71.

ACGATTAGTTGAGACGAGGGCAACCGATAGGTTG registered a PBM binding z-score of 0.249.

Sequence GCTGCCAGGTCAACTGATGGTCAGCTAAAGCTCG returned a PBM binding z-score of 2.62.

The sequence CGTCAAAGTTCAAGGTAACGTATCAGAAAGCAGC yielded a PBM binding z-score of 3.97.

The sequence CCGAGTAGGTTATGGGACATTCAGGCAACGGTGA returned a PBM binding z-score of 0.258.

Turning to TAGCCTAGGTCATGGGGGCCAGTATAGTGTCGGC, the PBM binding z-score was determined as 5.43.

The sequence CCGACTGGGGCATAAGGTTACCAAAAGCCAGCCC showed a PBM binding z-score of 0.198.

Regarding CGAACTAGGTCATTGACAGGACAGTGCATAGTAA, the PBM binding z-score worked out at 2.5.

As for ATCTCTAGGTAAGACTCAGTTCATTGAAGAACGC, the PBM binding z-score is 2.42.

As for TCATATAGGAAAAAGGTGAAAGTCGGTGTGGTAA, the PBM binding z-score amounted to 1.21.

CGTCCAAGGTCAGCAGGTCATTGAAAGCGACGTG displayed a PBM binding z-score of 4.67.

The sequence CCGACTGGGGCAGAAAGGTTATCATACCATCCGG registered a PBM binding z-score of 0.932.

CCTAGTTGGTCAAGATCACACACGCTATAGGTAC registered a PBM binding z-score of 0.862.

GCTCGGAGGACAAGGTCAGCGCTTTGTCCGTAGA: the PBM binding z-score came to 1.88.

On to CCTGCTCGGTCATGGTCAGCTAATCTACAGTATG, for which the PBM binding z-score is -0.315.

Sequence TCATATAGGTAAAAGGTGAAAGTTGGTGTGGTAA showed a PBM binding z-score of 1.88.

CGTGCAAGGTCAATGCTAGGTCAGTGAAAGCATT: the PBM binding z-score was 5.24.

With TAGCCTAGGTCATTGAGGGGCCAGTATAGAAAGC, the PBM binding z-score was 3.07.

Take CGAGACAGGTGAAAGGTAACTCAGTCTGGTACGC: the PBM binding z-score worked out at 0.633.

In the case of TGAATGAGGTTAAAGATCATGGAACGTGGCGTCG, the PBM binding z-score was found to be 2.05.

With GCATATGGGTAATACAAGGTGAAAGTCCGATTGT, the PBM binding z-score was determined as 0.212.

As for TCGAGTAGGTTAGTCGGGGCAATCAGCCAACATA, the PBM binding z-score came out at 1.05.

CGTCCAGGGTCAATGCTAGGTCAGTGAAAGCATT registered a PBM binding z-score of 4.9.

The sequence CTACCAGGGTGAACAAGGTCGTTGATTACTATTC registered a PBM binding z-score of 6.27.

Sequence ACTTACGGGTCAACGAGGTTCTAGCACGCGTATA came in with a PBM binding z-score of 6.52.
